The antibiotic and cytotoxicity screens of Wong et al. (2023)
Screen size: about 39,000 compounds; about 3,300 (8.5%) were called active. The full list was thinned out, with actives kept by preference.

Test system: HepG2
Assay: cytotoxicity call (relative viability < 0.9)
Settings: 10 µM

Q: With `Nc1cc(=O)[nH]c(=O)n1Cc1ccccc1` as the compound, how does the cytotoxicity call read?
A: The cytotoxicity call was “inactive”.

Q: For `C[C@@H]1CN([C@@H](C)CO)C(=O)c2cc(NS(=O)(=O)c3cccs3)ccc2O[C@@H](C)CCCCO[C@@H]1CN(C)C(=O)c1ccccc1`, which cytotoxicity call is on record?
A: The cytotoxicity call was “inactive”.

Q: For `O=C(C[C@@H]1C=C[C@H](NC(=O)c2cccc(F)c2)[C@@H](CO)O1)NCCN1CCCC1`, which cytotoxicity call is on record?
A: The cytotoxicity call was “inactive”.

Q: For `O=C(Cc1cccs1)N1c2ccccc2Sc2ccccc21`, which cytotoxicity call is on record?
A: The cytotoxicity call was “active”.

Q: Which cytotoxicity call does the source give for `C[C@H]1CN([C@@H](C)CO)C(=O)Cc2cc(NC(=O)Nc3ccc(F)cc3)ccc2O[C@H]1CN(C)C(=O)Nc1ccc(C(F)(F)F)cc1` here?
A: Its cytotoxicity call is “inactive”.

Q: For `C[C@@H]1CCCCO[C@@H](CN(C)C(=O)Nc2ccccc2)[C@@H](C)CN([C@@H](C)CO)C(=O)c2cc(NS(=O)(=O)c3ccccc3)ccc2O1`, which cytotoxicity call is on record?
A: The cytotoxicity call was “inactive”.

Q: `C[C@@H]1CN([C@@H](C)CO)C(=O)Cc2cc(NC(=O)NC3CCCCC3)ccc2O[C@H]1CN(C)Cc1ccc(-c2ccccc2)cc1` was tested. Which cytotoxicity call did it give?
A: The cytotoxicity call was “inactive”.

Q: How did the cytotoxicity call turn out when `N=C(N)NCCS` was run?
A: The cytotoxicity call was “inactive”.

Q: How did the cytotoxicity call turn out when `O=C(N[C@H]1CCS(=O)(=O)C1)N1CCCCC1` was run?
A: Its cytotoxicity call is “inactive”.

Q: For `COc1ccc(S(=O)(=O)Nc2ccc3c(c2)C(=O)N([C@@H](C)CO)C[C@@H](C)[C@H](CN(C)C(=O)C2CCCCC2)OCCCC[C@@H](C)O3)cc1`, which cytotoxicity call is on record?
A: The cytotoxicity call was “inactive”.

Q: For `C[C@@H]1CN([C@H](C)CO)C(=O)c2cc(NC(=O)CCCCCC(=O)Nc3ccccc3N)ccc2O[C@H]1CN(C)Cc1ccc(-c2ccccc2)cc1`, which cytotoxicity call is on record?
A: Its cytotoxicity call is “active”.

Q: For `COc1ccc(-c2oc3cc(O[C@@H]4O[C@@H](C)[C@H](O)[C@@H](O)[C@H]4O)cc(O)c3c(=O)c2O[C@@H]2O[C@H](CO)[C@@H](O)[C@H](O)[C@H]2O)cc1`, which cytotoxicity call is on record?
A: Its cytotoxicity call is “inactive”.

Q: With `C[C@H](CO)N1C[C@H](C)[C@H](CN(C)Cc2ccc(Cl)c(Cl)c2)Oc2ccc(NC(=O)Cc3cn(C)c4ccccc34)cc2C1=O` as the compound, how does the cytotoxicity call read?
A: Its cytotoxicity call is “inactive”.

Q: With `CC(C)NC(=O)N(C)C[C@H]1Oc2cc(C#Cc3cccc(F)c3)ccc2S(=O)(=O)N([C@H](C)CO)C[C@H]1C` as the compound, how does the cytotoxicity call read?
A: The cytotoxicity call was “inactive”.

Q: For `C[C@H](CO)N1C[C@H](C)[C@H](CN(C)CC2CC2)OCCCC[C@H](C)Oc2ccc(NC(=O)Nc3ccc(C(F)(F)F)cc3)cc2C1=O`, which cytotoxicity call is on record?
A: The cytotoxicity call was “active”.

Q: How did the cytotoxicity call turn out when `OC[C@@H]1CC[C@@H]2O[C@H](CCc3ccc(C#Cc4ccccc4)cc3)[C@H](n3cc(-c4ccccc4)nn3)C[C@@H]2O1` was run?
A: The cytotoxicity call was “inactive”.

Q: Which cytotoxicity call does the source give for `CCCC1CCC(c2ccc(OC(=O)c3ccco3)cc2)CC1` (stereo not given) here?
A: The cytotoxicity call was “inactive”.
